Results taken from the supplement of paper PMC12297408.
Where a name gives a salt, the structure may show the parent alone. Unmarked numbers belong to inactive results.

Test system: Plasmodium falciparum NF54/iGP1_RE9H ulg8 stage V gametocytes
Assay: gametocyte viability (luciferase signal relative to DMSO control) (% of DMSO control); higher = less gametocytocidal activity, active = 50 or less
Details: exposure time: 72 h
Protocol: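 Synchronous P. falciparum NF54/iGP1_RE9H ulg8 mature stage V gametocytes (day 12) were exposed to Cayman Epigenetics Screening Library compounds at 10 µM or 1 µM for 72 h at 37 °C. Viability was read as RE9H luciferase bioluminescence, normalised to DMSO plate controls (100%); 50 µM methylene blue was the positive control.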

Structure (SMILES) | gametocyte viability (concentration: 1 µM) | gametocyte viability (concentration: 10 µM)
Clc1ccc(-c2csc(NN=C3CCCC3)n2)cc1 [CPTH2 (hydrochloride)] | 98.4 | 83.9
O=C(O)c1ccc(CN2CCC(CN[C@@H]3C[C@H]3c3ccccc3)CC2)cc1 | 86.7 | 88.4
C#Cc1cccc(Nc2ncnc3cc(OC)c(OCCCCCCC(=O)NO)cc23)c1 | 58.7 | 56.7
C=C1C(=O)O[C@@H](CCC)[C@@H]1C(=O)O [Butyrolactone 3] | 97.4 | 89.9
CC(C)Oc1ccc(-c2c[nH]cc2CN(C)CCN)cc1 [MS023 (hydrochloride)] | 64.4 | 30.3 (active)
Cc1[nH]c2ccccc2c1CCNCc1ccc(/C=C/C(=O)NO)cc1 [Panobinostat] | 60.2 | 61.4
CN(C)c1ccc(C(=O)NCCCCCCC(=O)NO)cc1 | 83.7 | 50.5
O=C(NCC(=O)N1CCCC1)Nc1ccc2cnccc2c1 | 91.7 | 93.4
O=C1/C(=C/c2ccc(O)c(Br)c2)CCC/C1=C\c1ccc(O)c(Br)c1 [HAT Inhibitor II] | 89.2 | 83.2
O=C(Cc1ccccc1)Nc1ccc2oc(-c3ccc(Cl)cc3Cl)nc2c1 | 80.3 | 51.9
Nc1ccccc1NC(=O)CCCCCC(=O)Nc1ccccc1 | 88.7 | 96.1
COC(=O)c1ccc(N2CCN(C)CC2)c(NC(=O)c2cccc(OC)c2)c1 | 85.8 | 82.1
CC(NC(=O)c1ccccc1/N=C/c1c(O)ccc2ccccc12)c1ccccc1 (configuration not stated) [Sirtinol] | 102 | 95
CN(C)Cc1ccc(S(=O)(=O)n2ccc(/C=C/C(=O)NO)c2)cc1 [Resminostat (hydrochloride)] | 94.8 | 77.8
CS(=O)(=O)c1ccc(-c2cnc(NCc3ccco3)n3cnnc23)cc1 | 88.5 | 91.4
O=C(CCCCCCC(=O)Nc1ccc(I)cc1)NO [4-iodo-SAHA] | 88.3 | 67.2
CCCC(CCC)C(=O)O [Valproic Acid (sodium salt)] | 86.9 | 86.4
O=C([C@@H](Cc1cccc(C(F)(F)F)c1)NS(=O)(=O)c1cc(F)c2c(c1)CCNC2)N1CCCC1 [(R)-PFI-2 (hydrochloride)] | 85.2 | 77.8
Nc1ncn([C@H]2C[C@H](O)[C@@H](CO)O2)c(=O)n1 [Decitabine] | 90.6 | 90
CC1CC/C(=N\Nc2nc(-c3ccc(Cl)cc3)cs2)C1 (configuration not stated) [CPTH6 (hydrobromide)] | 86.6 | 82.2
Clc1cc2c(NC3CCCC3)nnc(-c3ccncc3)c2cc1Cl | 83.9 | 71.7
CC(C)N(CCCNC(=O)Nc1ccc(C(C)(C)C)cc1)C[C@H]1O[C@@H](n2ccc3c(N)ncnc32)[C@H](O)[C@@H]1O | 94.6 | 94.1

Structure (SMILES) | gametocyte viability (concentration: 1 µM) | gametocyte viability (concentration: 10 µM)
CN1CCN(C(=O)CNC2CC2c2ccc(OCc3ccccc3)cc2)CC1 (configuration not stated) [RN-1 (hydrochloride)] | 89.1 | 72.8
O=C1C(=Cc2cccnc2)C(=O)c2ccccc21 | 79.2 | 80.2
Cc1noc(C)c1-c1ccc(-c2nc3cnccn3c2NC(C)(C)C)cc1 | 84.1 | 64.8
COc1cc(-c2cn(C)c(=O)c3cnccc23)c(OC)cc1CN(C)C | 86.9 | 85.8
O=C(CCl)Nc1ccc(S(=O)(=O)c2ccc(NC(=O)CCl)cc2)cc1 | 78.5 | 45 (active)
CCCC(=O)[O-].[Na+] [Sodium Butyrate] | 83.8 | 84.7
Oc1cc(O)cc(/C=C/c2ccc(Br)cc2)c1 [4'-bromo-Resveratrol] | 51.7 | 6.07 (active)
CCOC(=O)NNc1nncc2ccccc12 [Todralazine (hydrochloride)] | 89.5 | 89.1
O=C(NC[C@H](O)CN1CCc2ccccc2C1)c1cc(NC2COC2)ncn1 | 90 | 89.1
O=C(NC[C@H](O)CN1CCc2ccccc2C1)c1ccnc(NC2CCC2)c1 | 80.7 | 79.5
CCn1c2ccccc2c2cc(CNCc3ccccc3OC)ccc21 [HLCL-61 (hydrochloride)] | 85 | 94
CC(=O)SCC(=O)c1ccc(NS(=O)(=O)c2ccc(OCCCN(C)C)cc2)nc1 | 83.8 | 85.4
CCC(CC)(NC(=O)C(C)C)C(=O)N[C@@H](CCCN=C(N)N)C(=O)NC1(C(=O)NC(c2ccc(F)cc2)c2ccc(F)cc2)CCCC1 | 82.6 | 82.6
Nc1ccccc1NC(=O)c1ccc(CNc2nccc(-c3cccnc3)n2)cc1 [Mocetinostat] | 89.7 | 88.2
COc1cc(OC)c2c(=O)[nH]c(-c3cc(C)c(OCCO)c(C)c3)nc2c1 | 94.1 | 92.5
O=C(O)CC[C@H](O)C(=O)O [L-α-Hydroxyglutaric Acid (sodium salt)] | 92.7 | 86.7
O=C(O)CNC(=O)C(=O)O [N-Oxalylglycine] | 87.3 | 85.3
COc1cc2c(NC3CCN(CC4CCCCC4)CC3)nc(N3CCCN(C(C)C)CC3)nc2cc1OCCCN1CCCCC1 | 60.9 | 14.7 (active)
O=C(O)CCCc1ccccc1 [Sodium 4-Phenylbutyrate] | 90.4 | 89.2
O=c1oc2c(O)c(O)cc3c(=O)oc4c(O)c(O)cc1c4c23 [Ellagic Acid] | 101 | 95.3
N[C@H]1CC[C@H](N[C@@H]2C[C@H]2c2ccccc2)CC1 | 74.5 | 70.7
Cc1cc(Nc2ccc(NC(=O)c3ccc(Nc4ccnc5ccccc45)cc3)cc2)nc(N)n1 | 31.4 (active) | 2.18 (active)

Structure (SMILES) | gametocyte viability (concentration: 1 µM) | gametocyte viability (concentration: 10 µM)
CCC(=O)N1CCOc2c(cc(-c3ccc(OC)c(OC)c3)cc2OC[C@H]2CCCN(C)C2)C1 [I-CBP112 (hydrochloride)] | 84.5 | 86.9
Cn1cc(CCn2cnc(-c3cnn(C)c3)c2-c2ccc(C#N)cc2)cn1 | 91.3 | 89.1
CC(C)N(CCCNC(=O)Nc1ccc(C(C)(C)C)cc1)C[C@H]1O[C@@H](n2cc(Br)c3c(N)ncnc32)[C@H](O)[C@@H]1O | 88 | 49.3 (active)
CCCCCCCCCCCCCCCc1cccc(O)c1C(=O)O [Anacardic Acid] | 84.7 | 82.9
Cc1ccc(NC(=O)CCCCCC(=O)Nc2ccccc2N)cc1 [Pimelic Diphenylamide 106] | 86.8 | 89
CC(C(=O)Nc1cccc(/N=C/c2c(O)ccc3ccccc23)c1)c1ccccc1 (configuration not stated) [Salermide] | 88.8 | 88.4
O=C(NN=Cc1c(O)ccc2ccccc12)c1ccncc1 | 84.7 | 65.4
COc1nnc2ccc(N3CCC(c4ccc(OCCN5CCN(C)C(=O)[C@H]5C)cc4)CC3)nn12 | 93.3 | 90.3
NC(=O)[C@H](CCCN=C(N)CCl)NC(=O)c1ccccc1 [Cl-Amidine (hydrochloride)] | 104 | 98.5
Nc1ccc(S(=O)(=O)NCCc2ccccc2)cc1 | 84.2 | 86.3
CC(C)(CNC(=O)c1cccc(-c2noc(C(F)(F)F)n2)c1)c1coc(-c2ccccc2)n1 | 90.2 | 83.2
COc1ccc(S(=O)(=O)ON=C2C=C(C)C(=O)C(C)=C2)cc1 | 87.3 | 43.2 (active)
COc1cccc2c1c(O)c(C(=O)N(C)c1ccc(C(F)(F)F)cc1)c(=O)n2C [Tasquinimod] | 83.1 | 82.9
CC(C)C(=O)SCCCCCCC(=O)Nc1nc(-c2ccccc2)cs1 | 82.8 | 79.7
CC(=O)Nc1ccc(NC(=S)NC(=O)c2ccc(C(C)(C)C)cc2)cc1 [Tenovin-1] | 81.3 | 81.9
CN1CCN(c2ccc(-c3cccc(CN4CCOCC4)c3)cc2NC(=O)c2c[nH]c(=O)cc2C(F)(F)F)CC1 | 89.4 | 94.1
COc1cc2c(cc1NS(=O)(=O)c1ccc(Br)cc1C)n(C)c(=O)n2C | 89 | 86.4
O=c1[nH]c(=S)[nH]c(-c2ccccc2)c1Cc1c(O)ccc2ccccc12 [SIRT1/2 Inhibitor IV] | 84.7 | 87.5
CC(=O)OCC1OC(n2cnc(N)nc2=O)C(OC(C)=O)C1OC(C)=O (configuration not stated) [2',3',5'-triacetyl-5-Azacytidine] | 87.3 | 85.8
O=C(CCCCCCC(=O)NO)NO [Suberohydroxamic Acid] | 106 | 87.9
CCCCCCCCOC(=O)C(O)CCC(=O)O (stereo not drawn) [Octyl-α-hydroxyglutarate] | 92.4 | 95.4
CN(C)CCCNC(=O)c1ccc(-c2cc(O)c3ncccc3c2)cc1 | 85.2 | 49.8 (active)
